KCNH2 WT inh = qHTS for Inhibitors of KCHN2 3.1: Wildtype qHTS | Voltage-gated inwardly rectifying potassium channel KCNH2 (Homo sapiens), Q12809 | U2OS, BacMam KCNH2, thallium flux FluxOr; active compounds read low | activity change, % at 1.84 µM | hit rate 0.37% among 340,000;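 active means maximum activity change below -70%; inconclusive means maximum activity change between -70% and -50%; inactive means maximum activity change above -50%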; further: on the % scale 0 is the no-effect control and ±100 the full control effect
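U2OS cells were transduced with wild-type KCNH2 virus (2.03 x 10^8 / mL) for 4 h at room temperature, then cultured overnight at 37 C. Thallium flux was read with FluxOr dye. Rate constants were normalized to DMSO controls.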
uPA generation = qHTS for Inhibitors of Cell Surface uPA Generation | cell surface uPA generation assay, qHTS | Potency, µM (top dose mostly 38.3 µM), inactives show at the highest dose activity change, negative = inhibition, actives largely listed as inhibitors | hit rate 0.31% among 330,000; active means well fitted inhibition curve with a large enough effect; inconclusive means small, poorly fitted or top-dose-only effect; inactive means no such curve, though single readings can be large or run the other way; tested in mouse RAW 264.7 cells; further: potency means the concentration at half of the fitted maximal effect; on the % scale 0 is the no-effect control and ±100 the full control effect; nearly all actives have a fitted effect of over 55% in size
KCNH2 3.1 inh = qHTS for Inhibitors of KCHN2 3.1: Mutant qHTS; Potassium voltage-gated channel subfamily H member 2, brain isoform KCNH2 3.1 (human); U2OS KCNH2 3.1, thallium flux FluxOr; active compounds read low; activity change, % (tested at about 1.8 µM); hit rate 0.95% among 340,000;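 active means maximum activity change below -70%; inconclusive means maximum activity change from -70% to -50%; inactive means maximum activity change above -50%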;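 further: thallium influx rate constant from kinetic fluorescence after stimulation buffer; on the % scale 0 is the no-effect control and ±100 the full control effect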
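Normalized rate constant (relative to positive and negative DMSO controls) derived from a 2 min kinetic fluorescence read after stimulation; U2OS cells expressing the 3.1 isoform via virus at 1.77 x 10^8 /mL.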
p53 reactivation = qHTS assay for re-activators of p53 using a Luc reporter. H1299 p53-A138V BP100-luciferase reporter, luminescence, 24 h. Potency, µM (doses to about 92.2 µM), without a hit: at the top dose activity change, positive = activation, hits mostly activators. hit rate 0.063% among 320,000. AID 504706, 2011; further: potency means the concentration at half of the fitted maximal effect; % of control where 0% means no effect; nearly all actives have a fitted effect of over 45% in size
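p53-null H1299 cells stably carrying temperature-sensitive p53-A138V and a BP100-luciferase reporter were pinned with compounds (4-point, 1:5 series) and held 24 hrs at 37 deg C. Luminescence was read 10 min after detection reagent.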
ASM inhibitor = Inhibitors of Secretory Acid Sphingomyelinase (S-ASM): qHTS. Sphingomyelin phosphodiesterase (Homo sapiens), P17405. placental ASM, HMU-PC fluorogenic substrate, 60 min. Potency, µM (series often up to 57.5 µM), for inactives: top-dose activity change, negative = inhibition, most hits filed as inhibitors. hit rate 0.006% among 340,000. AID 504937, 2011; further: potency means the concentration at half of the fitted maximal effect
Target sequence (P17405 47-631 limits assumed): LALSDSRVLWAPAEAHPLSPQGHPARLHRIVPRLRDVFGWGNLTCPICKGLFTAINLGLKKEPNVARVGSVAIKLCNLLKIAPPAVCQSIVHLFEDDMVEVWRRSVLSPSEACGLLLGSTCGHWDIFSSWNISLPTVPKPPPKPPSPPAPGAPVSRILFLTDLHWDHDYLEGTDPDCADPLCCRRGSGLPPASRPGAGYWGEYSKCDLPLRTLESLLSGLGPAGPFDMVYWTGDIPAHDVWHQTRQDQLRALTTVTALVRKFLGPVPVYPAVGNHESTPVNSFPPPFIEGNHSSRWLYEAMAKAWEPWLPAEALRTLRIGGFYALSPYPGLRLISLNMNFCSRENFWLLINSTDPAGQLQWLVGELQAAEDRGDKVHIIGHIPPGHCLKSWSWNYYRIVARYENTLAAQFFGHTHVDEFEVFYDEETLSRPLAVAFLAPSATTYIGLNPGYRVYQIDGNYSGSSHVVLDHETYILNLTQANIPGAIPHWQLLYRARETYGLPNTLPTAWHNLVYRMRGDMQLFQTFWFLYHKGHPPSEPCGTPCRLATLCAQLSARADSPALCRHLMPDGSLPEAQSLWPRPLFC
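HMU-PC0 cleavage (9 uM final) by human placental ASM, 60 min at 37 °C following 10 min compound exposure at RT; stopped at pH 10, fluorescence Ex 386/Em 447 nm.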
MmCpn inh = Inhibitors of TCP-1 ring complex (TRiC) of Methanococcus maripaludis (MmCpn): qHTS; Chaperonin Mm-Cpn (Methanococcus maripaludis); purified Mm-Cpn ATPase, ADP Transcreener TR-FRET; Potency, µM (series often up to 76.9 µM), for inactives: top-dose activity, negative = inhibition, usual class: inhibitors; hit rate 0.031% among 330,000; AID 504842, 2011; further: potency means the concentration at half of the fitted maximal effect; on the % scale 0 is the no-effect control and ±100 the full control effect; nearly all actives have a fitted effect of over 80% in size
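Measured: ADP formation by purified Mm-CPN. Conditions: 25 nM protein, 10 uM ATP, Tris pH 7.4 with Mg2+, K+ and DTT, 37°C for 30 min. Detection: Transcreener HTRF after 30 min at room temperature.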
Active calls of the source: *; i = inactive; ? = inconclusive; / = no result given. Rows were chosen to be rich in hits. Some 1.4% of all compounds tested hit in one or more screens of this group. Unless noted, the call rests on the fitted dose curve; in most records, active means well fitted curve in the direction sought with a large enough effect; inconclusive means small, poorly fitted or top-dose-only effect, or another doubt; inactive means no such curve, though single readings can be large; an effect the other way counts as inactive or inconclusive.

SMILES | KCNH2 WT inh | uPA generation | KCNH2 3.1 inh | p53 reactivation | ASM inhibitor | MmCpn inh
Cc1ccc2c(CN3CCN(Cc4ccccc4)CC3)cc(=O)oc2c1 | -86* | 8% | -108* | 6% | 0% | -30%
Cc1ccc(C(=O)/C=C/c2ccc(F)cc2)o1 | -4 | -20% | -9 | 45µM* | 0% | -29%
O=C(Nc1ccc(-c2nc3ncccc3o2)cc1)c1ccc(Br)o1 | -1 | 2% | -7 | -2% | 76% | -2%
c1ccc(COc2ncnc3c2ncn3CCCN2CCN(c3ccccn3)CC2)cc1 | 1 | 2% | 0 | / | 1% | /
Cn1c(CC(O)c2nc3ccccc3n2C)nc2ccccc21 (stereo not given) | -13 | / | 14 | / | / | /
c1ccc(N2CC3CCc4ccccc4C3=N2)cc1 (stereo not given) | -2 | -5% | 7 | 45µM* | i | 0%
O=C1COc2cc(S(=O)(=O)NCc3ccco3)c(Cl)cc2N1 | / | / | / | / | / | -2%
Cc1nc(N)nc(N/N=C/c2ccccc2)n1 | -76* | -11% | -2 | 3% | 3% | 0%
Cc1ccc(CS(=O)(=O)CCC(=O)NCc2ccccc2Cl)cc1 | -1 | 0% | -73* | 4% | 4% | 0%
CC12CCC(C(NC(=S)NN)C1=O)C2(C)C (stereo not given) | 2 | 2% | 18 | / | 3% | /
Cc1ccccc1C(=O)NC1CCN(CC(=O)N2CCCCC2C)CC1 (stereo not given) | -81* | 1% | -6 | -3% | -2% | -1%
CCc1nc(CN2CCCC(C(=O)Nc3ccc(-c4cccc(OC)c4)cc3)C2)c(C)[nH]1 (stereo not given) | 14 | / | -18 | / | / | /
Oc1ccc(-c2sc(Nc3ccccc3)n[n+]2-c2ccc(F)cc2)cc1 | -5 | 5% | -4 | / | 0% | 40µM*
COc1ccccc1C1/C(=C(/O)c2ccc(C)cc2)C(=O)C(=O)N1CC(C)O (stereo not given) | 12 | 4% | 5 | 1% | -3% | 0%
c1ccc(COc2ccc(OCCCCN3CCCCC3)cc2)cc1 | 9 | -8% | -97* | 16% | 1% | 1%
Cc1nn(-c2ccccc2)c(C)c1C(=O)OCC(=O)Nc1ccccc1F | 11 | 10µM* | 2 | ? | 3% | 2%
O=c1cc(CN2CCN(c3ccccc3)CC2)c2cc(O)c(-c3ccccc3)cc2o1 | 2 | -2% | -11 | -6% | 19% | 0%
CCCCn1cnc2c(c(-c3ccccc3)c(-c3ccccc3)n2Cc2ccco2)c1=N | -8 | -4% | -6 | -8% | 2% | 1%
O=C(CCCn1c(=O)c2sccc2n(CC(=O)NCc2ccco2)c1=O)NCc1ccco1 | -3 | / | 10 | 3% | 3% | 1%
O=C(NCCc1nc2ccccc2[nH]1)/C(=C/c1ccco1)NC(=O)c1ccccc1Br | -6 | -5% | -23 | 7% | 3% | 0%
COc1cc(N/N=C/c2ccc(N(C)C)cc2)ncn1 | -4 | 3.5µM* | -3 | -1% | 335% | -3%
CCCN1CCC(=O)N([C@H](CSc2ccc(Br)cc2)c2ccccc2)CC1 | -130* | 8% | -116* | 8% | 8% | 0%
COC(=O)c1c(-c2cc(OC)cc(OC)c2)sc2ccc(OC)cc12 | -2 | 1% | 6 | 9% | -4% | 35µM*
Cc1cccn2cc(COc3cccc([N+](=O)[O-])c3)nc12 | -7 | 1% | -9 | 6% | -1% | -2%
CC(C)C[C@@H](COc1ccccc1)N1CCN(CCc2ccccc2)CCC1=O | -20 | -10% | -96* | / | 4% | 0%
SMILES | KCNH2 WT inh | uPA generation | KCNH2 3.1 inh | p53 reactivation | ASM inhibitor | MmCpn inh
N#CC(c1cccc([N+](=O)[O-])c1)C(CC(=O)c1ccccc1)c1ccccc1 (stereo not given) | -4 | / | -4 | / | / | /
COc1ccc(Nc2cc3n(c(=O)n2)CCc2cc(OC)c(OC)cc2-3)cc1 | 1 | -14% | 1 | -8% | 4% | 0%
COc1ccccc1NC(=O)CN1CCCCC1 | -3 | 6% | 9 | -5% | 4% | 0%
CCCCN(C(=O)COC(=O)CSc1cc(C)c2ccccc2n1)c1c(N)n(CCC)c(=O)[nH]c1=O | -25 | 1% | -16 | 7% | 3% | -4%
COc1cc(CCCN2C(=S)NC[C@@H]2c2ccccc2)cc(OC)c1OC | 1 | 3% | -94* | -4% | 3% | /
CCOCCOC(=O)c1[nH]c2c(c1C)C(=O)CC(c1cccs1)C2 (stereo not given) | 1 | -6% | -10 | 3% | -4% | 2%
O=C(CS(=O)(=O)Cc1ccccc1)NCCc1ccc(F)cc1 | 3 | 1% | -78* | -3% | -5% | 3%
CCN(CC(=O)Nc1ccc(NC(C)=O)cc1)C(=O)c1ccc2c(c1)S(=O)(=O)N=C1CCCCCN12 | -2 | -5% | 16 | 1% | -4% | -17%
COC(=O)[C@H](CCSC)NC(=O)Cn1cnc(C(=O)Nc2ccc(C)c(C)c2)n1 | -1 | 10µM* | 12 | ? | -1% | 0%
O=c1oc2ccccc2nc1/C=C(\O)c1ccccc1 | -3 | 2.2µM* | 18 | ? | -2% | 1%
CC(=O)Oc1cc2c3c(c1)/C(=C1/SC(=S)NC1=O)C(=O)N3C(C)(C)C=C2C | 0 | 7% | 5 | 8% | -18% | -5%
COC(=O)c1[nH]c2ccccc2c1Sc1ccccc1 | 3 | 5% | -14 | 7% | 6% | ?
O=C(NC1CCCCCC1)c1ccc(Br)o1 | 0 | 2% | -2 | 7% | -1% | 3%
Cc1cccc(N(CC(=O)N2CCN(c3ccccc3F)CC2)S(C)(=O)=O)c1 | -2 | 3% | -85* | -4% | 6% | 0%
O=C(CCN1C(=O)/C(=C\c2ccccc2Cl)SC1=S)Nc1cccnc1 | -3 | -16% | -7 | ? | 0% | 1%
COC(=O)c1c(-c2ccc(SC)cc2)sc2ccc(OC)cc12 | -4 | -27% | ? | ? | 12% | -11%
